{"source": "PubChem BioAssay", "note": "Unmarked numbers belong to inactive results. The source made the active and inactive calls.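 How the source made its calls: active means z-score of at least 1.8 in each of two replicates, scored against plate mean and spread of sample wells; inactive means the rest.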", "data": [{"test": "galactose survival enhancers in mitochondrial complex I cybrids – cell-based, galactose medium, ATP luminescence, primary screen (AID 1645843);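 further: positive z means more ATP and so rescue of galactose-driven cybrid death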", "conditions": "complex I mutant cybrid cells, 72 h, stronger effect = higher value", "values": [{"smiles": "COc1ccccc1-c1noc(C(C)n2cccn2)n1", "note": "(stereo not given)", "z-score": -0.115}, {"smiles": "Cc1cccc(C2CCCN(C(=O)c3cc(C(C)C)no3)C2)c1", "note": "(stereo not given)", "z-score": 1.05}, {"smiles": "CCCC(C)CN(CC)C1CCS(=O)(=O)C1", "note": "(stereo not given)", "z-score": -0.55}, {"smiles": "COC(=O)c1ccc(N2CCC(c3ccccc3Cl)C2)nc1", "note": "(stereo not given)", "z-score": 0.895}, {"smiles": "CCCC[C@@H]1C[C@@H]1C(=O)N1CCC(n2cc(C3CCCCC3)nn2)CC1", "z-score": 1.86}, {"smiles": "CCCC(NC(=O)c1ccc[n+]([O-])c1)c1ccccc1", "note": "(stereo not given)", "z-score": -0.43}, {"smiles": "CCCC1CCCN1Cc1ccccc1OC1(C(=O)O)CCCC1", "note": "(stereo not given)", "z-score": -0.265}, {"smiles": "Cc1ccc(C(=O)N2CCNC(=O)C2Cc2ccccc2)cc1F", "note": "(stereo not given)", "z-score": -0.505}, {"smiles": "O=C1CN(c2ncnc3nc[nH]c23)CCN1C1CCCCC1", "z-score": 1.14}, {"smiles": "Cc1ccc(C(=O)NCC2CCCN(C(=O)C3CC3)C2)cn1", "note": "(stereo not given)", "z-score": -0.52}, {"smiles": "COc1ccc(F)cc1-c1ccc2ccccc2n1", "z-score": -0.15}, {"smiles": "Cc1cccc(-n2cc(CN(C)C(=O)C(=O)c3ccco3)cn2)c1", "z-score": 0.6}, {"smiles": "Nc1ncc(-c2ccc(Cl)cc2Cl)cn1", "z-score": -0.065}, {"smiles": "O=C(C1CCCCCC1)N1CCC(Cn2cc(CCCO)nn2)CC1", "z-score": -0.325}, {"smiles": "O=C(CN1CCOC1=O)NCCc1cccc(F)c1", "z-score": -0.505}, {"smiles": "COc1cccc(-n2cc(-c3ccnc(N4CCCN(C(C)=O)CC4)n3)cn2)c1", "z-score": -1.14}, {"smiles": "Cc1cc(CN2CCC(Cc3ccc(F)cc3)CC2)n(C)n1", "z-score": 0.225}, {"smiles": "Cc1nn(C)c(C)c1-c1ccnc(NCCc2nc(-c3ccccn3)no2)n1", "z-score": -0.395}, {"smiles": "CC1CCCN1C(=O)c1cc(-c2cnn(C(C)C)c2)nc2cc(F)ccc12", "note": "(stereo not given)", "z-score": -0.72}, {"smiles": "O=c1cc(-c2ccccc2Cl)nc(-c2ccc(CN3CCC[C@@H](O)C3)cc2)[nH]1", "z-score": -0.605}, {"smiles": "CC(CCc1ccc(O)cc1)NC1CCCCCC1", "note": "(stereo not given)", "z-score": -0.855}, {"smiles": "CN(Cc1nc(-c2cccnc2)no1)C(=O)c1nc2ccccc2s1", "z-score": 0.26}, {"smiles": "Cc1ccsc1C(=O)N1CCC(n2cc(C(C)(C)O)nn2)CC1", "z-score": -0.505}, {"smiles": "COc1cccc2ccc(-c3ccc(C(C)=O)cc3)nc12", "z-score": "2.67 (active)"}, {"smiles": "COC(=O)c1nn(CC(=O)Nc2cnn(C)n2)c2ccccc12", "z-score": 1.92}, {"smiles": "COC(C)(C)CCCC(C)CCN1CCC(n2cc(C(C)(C)N)nn2)CC1", "note": "(stereo not given)", "z-score": -0.52}, {"smiles": "CN(C)Cc1cn(C2CCN(C(=O)C3CCCCCC3)CC2)nn1", "z-score": -0.49}, {"smiles": "Cc1ccn(CCN2CCC(Oc3cccc(Cl)c3)CC2)n1", "z-score": 0.135}, {"smiles": "COc1ccc(-c2nc(N)nc(Nc3ccc(C)cc3)n2)cc1F", "z-score": -0.745}, {"smiles": "CCCc1ccc(C(=O)N2CCC2c2cccc(OC)c2)cc1", "note": "(stereo not given)", "z-score": "2.41 (active)"}, {"smiles": "COc1ccccc1N1CCN(C(=O)Nc2n[nH]c(Cc3ccccc3)n2)CC1", "z-score": -0.935}, {"smiles": "COc1nccnc1-c1cccc(-n2cccn2)c1", "z-score": -0.545}, {"smiles": "Cc1ccccc1C1CCCN(C(=O)c2cc(C(C)C)no2)C1", "note": "(stereo not given)", "z-score": "2.95 (active)"}, {"smiles": "COc1ccc2c(C(=O)N(C)CCc3ccccn3)cc(-c3cnn(C)c3)nc2c1", "z-score": -0.54}, {"smiles": "O=C(C1CCCCCC1)N1CCC(n2cc(-c3ccccn3)nn2)CC1", "z-score": -0.545}, {"smiles": "CCN(C(=O)c1cc(-c2cnc(C(C)C)nc2)nc2cc(F)ccc12)C(C)C", "z-score": -0.47}, {"smiles": "CC(C)CN1CCN(Cc2ccco2)C(CCO)C1", "note": "(stereo not given)", "z-score": -0.595}, {"smiles": "COC(=O)CN1CCN(c2cc(OC)ncn2)CC1=O", "z-score": -0.535}, {"smiles": "CCc1nc(C)ccc1OCC(=O)N1CCc2[nH]nc(C3CCC3)c2C1", "z-score": -0.6}, {"smiles": "Cc1nsc(NC(=O)NC(C)c2ccc(Cl)cc2)n1", "note": "(stereo not given)", "z-score": -0.26}]}]}
